Reference: PubChem BioAssay

Tested on: Human papillomavirus type 1a protein E7 (residues 44-93)
Assay: HPV1a E7 fragment binders on microarrays, primary screen, biochemical, small-molecule microarray, residues 44-93, 635 nm fluorescence (AID 1108);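 further: E7 fragment applied at 1 µg/mL in TBST for 1 h at 4 C; score combines spot fluorescence with its signal to noise ratio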
Conditions: small-molecule microarray binding, fluorescence 635 nm; higher = more signal

Structure (SMILES) | composite z-score
COC(=O)[C@@]1(Cc2ccccc2N=[N+]=[N-])COC(c2ccc(OCCCO)cc2)=N1 | 1.02
CC(C)C(=C=CC[C@@H](O)c1ccccc1OCCO)C[C@@H](O)c1ccccn1 | 0.752
O=C(O)[C@H]1C[C@H]2C(=O)NCC(=O)N2[C@H]1c1ccc(O)cc1 | -0.008
C=CC[C@]1(C(=O)N2CCOCC2)N=C(c2ccc(OCCCO)cc2)O[C@H]1c1ccccc1 | 1.18
COc1cc(C(O)C2C=CC3C(=O)N(c4ccccc4)C(=O)C3N2Nc2ccc(C#N)cc2)cc(OC)c1OC (stereo not given) | 0.626
O=C1O[C@H](c2ccccc2)[C@H](c2ccccc2)N2[C@H]1[C@@H](C(=O)Nc1nc3ccccc3s1)[C@]1(C(=O)Nc3ccccc31)[C@H]2c1ccc(O)cc1 | 1.35
O=C1O[C@@H](c2ccccc2)[C@@H](c2ccccc2)N2[C@@H](c3ccc(O)cc3)[C@]3(C(=O)Nc4ccc(C#CC5(O)CCCCCC5)cc43)[C@@H](C(=O)N3CCCCCCC3)[C@H]12 | 1.48
O=C1C=CC(=O)[C@@H]2CC(COc3ccccc3)=C3[C@@H](CCc4ccccc4)OB(O)C[C@@H]3[C@H]12 | 0.23
CCOC(=O)C1=CCC(C(C)(C)C)N(S(=O)(=O)c2ccc(C)cc2)C1 (stereo not given) | 1.46
CCOC(=O)C1=CCC(c2ccc([N+](=O)[O-])cc2)N(S(=O)(=O)c2ccc(C)cc2)C1 (stereo not given) | 1.08
NCCCCCCNC(=O)[C@H]1C[C@H]2C(=O)NCC(=O)N2[C@H]1c1cccc(OCCO)c1 | 0.298
NC(=O)NCC#Cc1ccc2c(c1)[C@]1(C(=O)N2)[C@H](C(=O)NC[C@H](O)c2ccccc2)[C@H]2C(=O)O[C@H](c3ccccc3)[C@H](c3ccccc3)N2[C@@H]1c1ccc(O)cc1 | 1.38
O=C1N(CCS(=O)(=O)c2ccccc2)Cc2ccccc2[C@H]2OC(c3ccc(OCCCO)cc3)=N[C@@]12CCS(=O)(=O)c1ccccc1 | 0.961
O=C1C2C=CC(C(O)c3ccc(F)cc3)N(Nc3ccccc3)C2C(=O)N1c1ccccc1 (stereo not given) | 1.42
CCOC(=O)C1=C[C@@H](CC)N(S(=O)(=O)c2ccc(C)cc2)[C@H]1c1ccccc1 | 1.36
COc1ccc(CCNC(=O)[C@@]2(c3ccc([N+](=O)[O-])cc3)CC(=O)N(CC34CC5CC(CC(C5)C3)C4)[C@@H]2c2ccc(CO)cc2)cc1 | 1.42
CCC[C@@H]1C=C(C(=O)O)[C@H](c2ccc(C)cc2)N1S(=O)(=O)c1ccc(C)cc1 | 1.36
[N-]=[N+]=NCc1ccccc1[C@H]1OC(c2ccc(OCCCO)cc2)=N[C@@]1(CCS(=O)(=O)c1ccccc1)C(=O)N1CCOCC1 | 1.44
O=C/C=C/c1ccc2c(c1)OCO2 | 0.283
COc1ccc(C(O)C2C=CC3C(=O)N(C)C(=O)C3N2Nc2ccccc2)cc1OCc1ccccc1 (stereo not given) | 1.43
C=C(CCCC)/C(=C/C[C@H](OC(C)=O)c1ccc(CO)o1)c1cnc2ccccc2c1 | 1.39
COCCOC(=O)N1C(=O)[C@@]2(c3cc(C#CCCO)ccc31)[C@H](c1ccccc1OCCO)N1[C@H](c3ccccc3)[C@H](c3ccccc3)OC(=O)[C@H]1[C@@H]2C(=O)N1CCN(c2ncccn2)CC1 | 1.43
CCCCC(O)C1C=CC2C(=O)N(C3CCCCC3)C(=O)C2N1Nc1ccc(OC)cc1 (stereo not given) | 1.4
COCCOC(=O)N1C(=O)[C@@]2(c3cc(C#CCNC(N)=O)ccc31)[C@H](c1ccc(OCCO)cc1)N1[C@H](c3ccccc3)[C@H](c3ccccc3)OC(=O)[C@H]1[C@@H]2C(=O)N1CCc2cc(OC)c(OC)cc2C1 | 0.901
COc1ccc([Si](C)(C)[C@H]2[C@H](CC(=O)N(CCO)Cc3ccccc3)O[C@@]3(C(=O)N(Cc4cccc(N5CCC5=O)c4)c4ccccc43)[C@@H]2C)cc1 | 0.784

Tested on: not listed separately
Assay: modulators of HCV replicon luciferase signal, primary screen, HCV replication inhibitor project, Huh7 cells, luciferase reporter (AID 1109);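 further: huh7 hepatoma cells harbouring a luciferase neomycin HCV replicon reporter; luciferase luminescence as measure of HCV replicon replication; test concentration not given here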
Conditions: 48 h, higher = more signal

Structure (SMILES) | z-score
[N-]=[N+]=Nc1ccccc1C[C@]1(C(=O)NCCN2CCOCC2)N=C(c2ccc(OCCCO)cc2)O[C@H]1c1ccccc1 | -1.99
CCOC(=O)C[C@H]1[C@H](OC(=O)c2ccc(-c3ccccc3)cc2)[C@@H](NC(=O)c2ccc3ccccc3c2)c2cc(OCCCO)ccc2N1C(=O)Cc1ccc(OC)cc1 | -0.983
CC(C)(C)OC(=O)CC[C@@]1(C(=O)O)N=C(c2ccc(OCCCO)cc2)O[C@@H]1c1ccccc1N=[N+]=[N-] | 2.94
O=C1C[C@]2(c3ccc([N+](=O)[O-])cc3)C(=O)N(CC(F)(F)F)c3cc(CO)ccc3[C@H]2N1CC12CC3CC(CC(C3)C1)C2 | -0.156
O=C1OCCC=C[C@H]2OC34C=CCN(c5ccc6ccccc6c5)C(=O)[C@H]3N(CCCCCO)C(=O)[C@@H]4C12 (stereo not given in full) | -0.345
Cc1cc(C)c(C(O)C2C=CC3C(=O)N(c4ccccc4)C(=O)C3N2Nc2ccc(C#N)cc2)c(C)c1 (stereo not given) | -0.111
C=C[C@@H](COC(C)=O)N(Cc1ccccc1[N+](=O)[O-])S(=O)(=O)c1ccc(Br)cc1 | -1.86
COCCOC(=O)N1C(=O)[C@@]2(c3cc(C#Cc4ccc(OC)cc4)ccc31)[C@H](C(=O)N1CCN(c3ncccn3)CC1)[C@H]1C(=O)O[C@H](c3ccccc3)[C@H](c3ccccc3)N1[C@@H]2c1ccc(O)cc1 | -1.39
CCOC(=O)C[C@H]1[C@H](OC(=O)c2ccc(-c3ccccc3)cc2)[C@@H](NC(=O)c2ccc(-c3ccccc3)cc2)c2cc(OCCCO)ccc2N1C(=O)Cc1ccc(OC)cc1 | -1.27
COC(=O)[C@@]1(Cc2ccccc2)[C@H]2c3cc(C(=O)N4CCCC4)n(C)c3C[C@H]2CN1C(=O)c1ccccc1 | -1.45
COC(=O)[C@@]1(Cc2ccccc2N=[N+]=[N-])COC(c2ccc(OCCCO)cc2)=N1 | -0.0499
CC(C)C(=C=CC[C@@H](O)c1ccccc1OCCO)C[C@@H](O)c1ccccn1 | -1.14
O=C(O)[C@H]1C[C@H]2C(=O)NCC(=O)N2[C@H]1c1ccc(O)cc1 | 1.81
C=CC[C@]1(C(=O)N2CCOCC2)N=C(c2ccc(OCCCO)cc2)O[C@H]1c1ccccc1 | -0.716
COc1cc(C(O)C2C=CC3C(=O)N(c4ccccc4)C(=O)C3N2Nc2ccc(C#N)cc2)cc(OC)c1OC (stereo not given) | 0.0783
O=C1O[C@H](c2ccccc2)[C@H](c2ccccc2)N2[C@H]1[C@@H](C(=O)Nc1nc3ccccc3s1)[C@]1(C(=O)Nc3ccccc31)[C@H]2c1ccc(O)cc1 | -1.35
O=C1O[C@@H](c2ccccc2)[C@@H](c2ccccc2)N2[C@@H](c3ccc(O)cc3)[C@]3(C(=O)Nc4ccc(C#CC5(O)CCCCCC5)cc43)[C@@H](C(=O)N3CCCCCCC3)[C@H]12 | -1.29
O=C1C=CC(=O)[C@@H]2CC(COc3ccccc3)=C3[C@@H](CCc4ccccc4)OB(O)C[C@@H]3[C@H]12 | -1.64

Structure (SMILES) | z-score
CCOC(=O)C1=CCC(C(C)(C)C)N(S(=O)(=O)c2ccc(C)cc2)C1 (stereo not given) | -2.59
CCOC(=O)C1=CCC(c2ccc([N+](=O)[O-])cc2)N(S(=O)(=O)c2ccc(C)cc2)C1 (stereo not given) | -2.35
NCCCCCCNC(=O)[C@H]1C[C@H]2C(=O)NCC(=O)N2[C@H]1c1cccc(OCCO)c1 | -0.128
NC(=O)NCC#Cc1ccc2c(c1)[C@]1(C(=O)N2)[C@H](C(=O)NC[C@H](O)c2ccccc2)[C@H]2C(=O)O[C@H](c3ccccc3)[C@H](c3ccccc3)N2[C@@H]1c1ccc(O)cc1 | -0.257
O=C1N(CCS(=O)(=O)c2ccccc2)Cc2ccccc2[C@H]2OC(c3ccc(OCCCO)cc3)=N[C@@]12CCS(=O)(=O)c1ccccc1 | -1.55
O=C1C2C=CC(C(O)c3ccc(F)cc3)N(Nc3ccccc3)C2C(=O)N1c1ccccc1 (stereo not given) | -0.379
CCOC(=O)C1=C[C@@H](CC)N(S(=O)(=O)c2ccc(C)cc2)[C@H]1c1ccccc1 | -2.23
COc1ccc(CCNC(=O)[C@@]2(c3ccc([N+](=O)[O-])cc3)CC(=O)N(CC34CC5CC(CC(C5)C3)C4)[C@@H]2c2ccc(CO)cc2)cc1 | -3.38
CCC[C@@H]1C=C(C(=O)O)[C@H](c2ccc(C)cc2)N1S(=O)(=O)c1ccc(C)cc1 | 0.641
[N-]=[N+]=NCc1ccccc1[C@H]1OC(c2ccc(OCCCO)cc2)=N[C@@]1(CCS(=O)(=O)c1ccccc1)C(=O)N1CCOCC1 | -1.27
O=C/C=C/c1ccc2c(c1)OCO2 | 0.301
COc1ccc(C(O)C2C=CC3C(=O)N(C)C(=O)C3N2Nc2ccccc2)cc1OCc1ccccc1 (stereo not given) | -0.685
C=C(CCCC)/C(=C/C[C@H](OC(C)=O)c1ccc(CO)o1)c1cnc2ccccc2c1 | -1.54
COCCOC(=O)N1C(=O)[C@@]2(c3cc(C#CCCO)ccc31)[C@H](c1ccccc1OCCO)N1[C@H](c3ccccc3)[C@H](c3ccccc3)OC(=O)[C@H]1[C@@H]2C(=O)N1CCN(c2ncccn2)CC1 | -1.92
CCCCC(O)C1C=CC2C(=O)N(C3CCCCC3)C(=O)C2N1Nc1ccc(OC)cc1 (stereo not given) | -0.385
COCCOC(=O)N1C(=O)[C@@]2(c3cc(C#CCNC(N)=O)ccc31)[C@H](c1ccc(OCCO)cc1)N1[C@H](c3ccccc3)[C@H](c3ccccc3)OC(=O)[C@H]1[C@@H]2C(=O)N1CCc2cc(OC)c(OC)cc2C1 | -0.966
COc1ccc([Si](C)(C)[C@H]2[C@H](CC(=O)N(CCO)Cc3ccccc3)O[C@@]3(C(=O)N(Cc4cccc(N5CCC5=O)c4)c4ccccc43)[C@@H]2C)cc1 | -3.85
